DAX1 inh-1 = inhibits human nuclear receptor DAX1; P51843; HEK293 Gal4-DAX1 luciferase reporter, luminescence; inhibition, % at 6.75 µM; hit rate 0.99% among 340,000; AID 504766;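 active means inhibition above the mean over all tested compounds plus 3 SD, cut at about 4.2% in these data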;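 further: 0% = DAX1-transfected cells with DMSO and 100% = empty-vector control cells with DMSO; inhibition shows as a rise in luminescence from relieved DAX1 repression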
hcDAF-12 act = activates DAF-12 receptor from parasite H. contortus. activation, % at 6.8 µM. HEK293 hcDAF-12 lit1-tk-luc reporter, luminescence; 0% DMSO, 100% Δ7-dafachronic acid. hit rate 1.4% among 370,000. AID 652067;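 active means activation above the mean of all tested compounds plus 3 SD, cut at about 5.5% in these data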;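 further: 100% = response to 3 µM Δ7-dafachronic acid high control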
hgDAF12 agonist = activates the H. glycines DAF-12 receptor ligand-binding domain | HEK293 GAL4-hgDAF12 UAS-luciferase reporter, agonist luminescence; normalized to butyrate control | activation, % at 6.8 µM | hit rate 1.8% among 370,000;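 active means activation above a cutoff set at the mean of all screened compounds plus 3 SD, cut at about 10% in these data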;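 further: 0% = DMSO wells and 100% = sodium butyrate wells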
SMARCA2 activ = activators of SMARCA2 function | MG213 cells, MMTV-luciferase reporter, dexamethasone, overnight | activation, % at 9.1 µM | hit rate 1% among 370,000 | AID 652017; in the data active means activation above about 7.8%;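 further: 0% = vehicle wells and 100% = reference activator wells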
DAX1 inh-2 = inhibitors of DAX1 repression of SF-1 activated StAR promoter; HEK293T StAR-luciferase reporter, SF-1/DAX-1 repression relief; inhibition, % at 6.8 µM; hit rate 1.1% among 370,000; AID 652010;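 active means inhibition above the mean over all tested compounds plus 3 SD, cut at about 3.6% in these data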;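 further: 0% = DAX-1 cells with DMSO and 100% = cells lacking DAX-1 with DMSO; higher inhibition means more luminescence from relief of DAX-1 repression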
ssDAF12 agonist = S. stercoralis DAF-12 activation, primary screen | hit rate 1% among 370,000 | HEK293 ssDAF-12/GRIP1 lit1-tk-luc reporter, luminescence; % of 3 µM dafachronic acid response | activation, % at 6.8 µM;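 active means activation above the mean over all tested compounds plus 3 SD, cut at about 0.9% in these data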;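 further: 0% = DMSO-only wells and 100% = 3 µM delta7-dafachronic acid wells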
LXRb hcDAF ctr = activates human LXR-beta, counter-screen for hcDAF-12 agonists; shares compounds with hcDAF-12 act; HEK293 Gal4-LXR tk-luc reporter, luminescence, 24 h; normalized: DMSO 0%, positive control 100%; activation, % at 6.8 µM; 3,400 tested, under 10 active; AID 743027;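 active means mean percent activation of the reporter above a cutoff set as the average over tested compounds plus their standard deviation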
Target sequence (P55055 whole entry, looked up, the tested form may be a part): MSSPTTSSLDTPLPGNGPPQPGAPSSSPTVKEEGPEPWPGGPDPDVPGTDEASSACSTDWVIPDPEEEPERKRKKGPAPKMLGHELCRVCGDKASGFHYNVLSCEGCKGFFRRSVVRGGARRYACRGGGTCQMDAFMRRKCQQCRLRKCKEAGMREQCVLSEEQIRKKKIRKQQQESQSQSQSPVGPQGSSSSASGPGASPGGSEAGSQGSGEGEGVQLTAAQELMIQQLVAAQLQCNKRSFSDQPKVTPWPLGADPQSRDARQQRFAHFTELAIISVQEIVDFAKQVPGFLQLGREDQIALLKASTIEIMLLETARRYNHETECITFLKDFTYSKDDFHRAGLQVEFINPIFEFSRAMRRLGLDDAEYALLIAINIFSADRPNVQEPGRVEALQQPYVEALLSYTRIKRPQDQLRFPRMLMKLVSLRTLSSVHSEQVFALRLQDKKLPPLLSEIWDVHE
hcDAF12 conf = hcDAF-12 agonism, confirmation assay; shares compounds with hcDAF-12 act; HEK293 hcDAF-12 lit1-tk-luc reporter, luminescence; % of Δ7-dafachronic acid response; activation, % at 6.8 µM; hit rate 61% among 3,400;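 active means mean activation across triplicate tests above the threshold derived from the earlier primary screen, cut at about 5.5% in these data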;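 further: 0% = DMSO only wells and 100% = 3 µM Δ7-dafachronic acid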
The depositor's hits bear a star; / = not tested or not shown. This is a sample that favours compounds with a hit; in the whole collection about 4.8% have one here.

SMILES | DAX1 inh-1 | hcDAF-12 act | hgDAF12 agonist | SMARCA2 activ | DAX1 inh-2 | ssDAF12 agonist | LXRb hcDAF ctr | hcDAF12 conf
O=C(O)c1cccc(COc2cccc3ccccc23)c1 | -4 | 9.1* | 13* | 6 | 3 | 1.3* | 2 | 9.4*
COc1ccc(S(=O)(=O)Nc2cc3c(cc2C(C)=O)OCO3)cc1 | 2 | -1 | 1 | -3 | -2 | -1 | / | /
Cc1cc(NC(=O)CS(=O)(=O)c2cn(Cc3cccc(Cl)c3)c3ccccc23)no1 | / | 2 | -5 | -5 | -4 | -1 | / | /
N/C(=N\NC(=O)Nc1ccccc1)c1ccccn1 | / | 7.7* | 5 | 0 | 3 | 0 | 0 | 2
CC(CCN1CCC(C(O)(c2ccccc2)c2ccccc2)CC1)Oc1ccc(OC(F)(F)F)cc1 (stereo not given) | / | 7.5* | 5 | -5 | 0 | 0 | 0 | 3
Clc1nnc(N/N=C/c2ccccc2)c2ccccc12 | 1 | 7.3* | 7 | 6 | 1 | 1.2* | 1 | 11*
CC(C)(/C=N/NC(=O)CSCc1ccc(Cl)cc1)CCC#N | 2 | 2 | 4 | -2 | 1 | -1 | / | /
CCOc1ccc(Oc2cc(NC(=O)c3ccco3)cc([N+](=O)[O-])c2)cc1 | -1 | -2 | 1 | -4 | -2 | -2 | / | /
O=C(O)Cc1sc(Nc2ccccc2)nc1-c1cccs1 | 7.8* | 6.9* | 10 | 2 | 1 | 0 | 0 | 4
c1coc(-c2cc3nc(NCc4ccc5c(c4)OCO5)ccn3n2)c1 | / | 1 | 4 | 1 | 0 | -1 | / | /
O=C(c1cccs1)c1ccc(-c2cccs2)s1 | -1 | 14* | 17* | 7 | 3 | 2.1* | 2 | 14*
CCS(=O)(=O)N1CCN(Cc2c[nH]c3ccccc23)CC1 | -1 | 7.4* | 9 | -2 | 1 | 0 | 0 | 3
Cc1ccc2c(c1)nnn2C1CCN(CC(=O)NNC(=O)c2ccco2)CC1 | 1 | -1 | 3 | 5 | 1 | -1 | / | /
O=C(NCCN1CCCCCC1)c1ccc(N2CCCC2=O)cc1 | -1 | 2 | 2 | 0 | 0 | 0 | / | /
COc1ccccc1C(=O)NNC(=O)c1ccccc1 | 6.0* | 10* | 7 | 8 | 2 | 1.0* | 1 | 11*
CC(C)=CC(=O)Nc1nnc(C)s1 | 0 | 0 | 2 | 1 | 0 | -1 | / | /
CCC(=O)N(CC)Cc1cc(=O)[nH]c2ccccc12 | 3 | 6.8* | 5 | 0 | 1 | 0 | 0 | 4
CC(C)(C)NC(=O)Nc1cccc(Cl)c1Cl | 2 | 0 | -5 | 0 | 0 | -2 | / | /
Cc1cc(NC(=O)CCl)n(-c2nc3ccccc3s2)n1 | -1 | 6.8* | 0 | 3 | 1 | 0 | 0 | 5
Cc1ccc(-c2nnc(-c3cccc4ccccc34)o2)cc1 | -1 | 7.6* | 7 | -1 | 1 | 1.2* | 2 | 21*
O=S(=O)(Nc1ccc2c(c1)oc1ccccc12)N1CCCC1 | -1 | -1 | 1 | 1 | 0 | -1 | / | /
COc1cccc(C(=O)O/N=C(\N)c2ccccn2)c1OC | 1 | 6.6* | 10 | 0 | 3 | 0 | 1 | 6.4*
COC(=O)C1(C)Nc2ccccc2C(=O)N1c1ccccc1OC (stereo not given) | -1 | -1 | 1 | -1 | 0 | 0 | / | /
CC(NC(=O)Nc1ccc(Cl)cc1)C1CCCO1 (stereo not given) | -1 | 1 | 4 | 3 | 0 | -1 | / | /
COc1ccc(N=C2SCC(=O)N2c2ccc(OC)cc2)cc1 | 0 | -1 | 0 | 0 | -1 | -1 | / | /
CSc1ccc(C2NN=C(c3ccccc3)S2)cc1 (stereo not given) | / | 12* | 15* | 1 | 4 | 2.3* | 2 | 14*
COc1ccc(CC(=O)O/N=C(\N)c2ccc(C)cc2)cc1 | 2 | 7.7* | 5 | 4 | 0 | 1.6* | 0 | 8.5*

Assay outcomes from PubChem.
